Read-out in assay [1]: Monocyte Chemoattractant Protein-1 (MCP1), CCL2 (gene 6347)
Briefly: BSK_SAg_MCP1: BioMAP Diversity Plus: SAg Assay for Monocyte Chemoattractant Protein-1 (MCP1) Biomarker Activity (AID 2283090). The note with it: primary human HUVEC with PBMC; actives raise or lower the signal. The method, boiled down: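 MCP-1 levels in the endothelial–PBMC SAg co-culture were quantified by ELISA at 24 h post-dosing; both increases and decreases versus DMSO scored. Cytotoxicity monitored by SRB total protein in parallel cultures.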

Read-out in assay [2]: E-selectin (Homo sapiens) (UniProt P16581)
Briefly: BSK_SAg_Eselectin: BioMAP Diversity Plus: SAg Assay for Eselectin Biomarker Activity (AID 2283091). The note with it: primary human HUVEC with PBMC; actives raise or lower the signal. In a few lines: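 Primary human endothelial cells and peripheral blood mononuclear cells were co-cultured and exposed to chemical for 24 hours. E-selectin levels were then quantified by ELISA, with bidirectional curve fitting normalised to DMSO controls.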

Read-out in assay [3]: Monokine induced gamma interferon (MIG), CXCL9 (gene 4283)
Briefly: BSK_SAg_MIG: BioMAP Diversity Plus: SAg Assay for Monokine induced gamma interferon (MIG) Biomarker Activity (AID 2283092). The settings on record: primary human HUVEC with PBMC; actives raise or lower the signal. In a few lines:
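ELISA readout of MIG/CXCL9; primary human umbilical vein endothelial cells co-cultured with peripheral blood mononuclear cells; 24 h post-dose; gain/loss fit vs DMSO baseline.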

Assay [4] is described as follows: BSK_SAg_PBMCCytotoxicity: PBMC Cytotoxicity Assessment in the BioMAP Diversity Plus: SAg Assay (AID 2283093).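 Also: PBMC viability measured as Alamar Blue reduction fluorescence at 546/580 nm; fitted both ways against DMSO so a hit may be loss or gain of signal.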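 As to AC50: PBMC superantigen activated with SEB plus TSST-1 one hour after compound addition.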 The settings on record: primary human HUVEC with PBMC. In a few lines: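 HUVEC/PBMC co-culture; PBMC exposed to chemical 1 h before SEB and TSST-1 activation (20 ng/mL each), incubated 90 h, then Alamar Blue 6 h, fluorescence 546/580 nm. Bidirectional fit versus DMSO baseline.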

Read-out in assay [5]: Interleukin-8 (IL8), CXCL8 (gene 3576)
Briefly: BSK_SAg_IL8: BioMAP Diversity Plus: SAg Assay for Interleukin-8 (IL8) Biomarker Activity (AID 2283094). The settings on record: primary human HUVEC with PBMC; actives raise or lower the signal. The method, boiled down:
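Human umbilical vein endothelial cells co-cultured with PBMC, stimulated with superantigen; IL-8 measured by ELISA 24 h after chemical dosing. Bidirectional fitting versus DMSO; SRB staining in parallel cultures tracks cytotoxicity.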

A short description of assay [6]: BSK_SAg_Proliferation: Cell Proliferation Assessment in the BioMAP Diversity Plus: SAg Assay (AID 2283095). The settings on record: primary human HUVEC with PBMC. The method, boiled down: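 Human umbilical vein endothelial cells co-cultured with PBMC; sulforhodamine B total-protein staining (0.1% SRB after 10% TCA fixation, absorbance 560 nm) at 96 h in sub-confluent culture. Fitted bidirectionally against DMSO.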

Assay [7] concerns the target human CYP2A6, CYP2A6 (gene 1548) (UniProt P11509). Briefly: NVS_ADME_hCYP2A6: NovaScreen (NVS) CYP450-related Enzyme Activity (ADME) Assay for human CYP2A6 (AID 2283099; active = hit-call score of the fitted dose curve at least 0.9, where 1 is the maximum). In a few lines: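 Recombinant human CYP2A6 from insect cells was incubated with chemical for 0.5 h and activity read by fluorescence. Single-concentration duplicates at 10 uM preceded concentration-response testing to 20 uM, with activity referenced to acetonitrile.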

In assay [8] the target is human CYP2B6, CYP2B6 (gene 1555) (UniProt P20813). Briefly: NVS_ADME_hCYP2B6: NovaScreen (NVS) CYP450-related Enzyme Activity (ADME) Assay for human CYP2B6 (AID 2283101; active = hit-call score of the fitted dose curve at least 0.9, where 1 is the maximum). In a few lines:
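Fluorescence-based enzyme activity of recombinant human CYP2B6, measured 1 h post-dose against acetonitrile vehicle baseline. Screened at a single concentration of 10 uM in duplicate before concentration-response follow-up.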

Assay [9] has as its target human CYP2C9, CYP2C9 (gene 1559) (UniProt P11712). Briefly: NVS_ADME_hCYP2C9: NovaScreen (NVS) CYP450-related Enzyme Activity (ADME) Assay for human CYP2C9 (AID 2283108; active = hit-call score of the fitted dose curve at least 0.9, where 1 is the maximum). In a few lines:
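Recombinant human CYP2C9 expressed in SF9 cells, fluorogenic substrate, fluorescence read 0.75 h after dosing. Chemicals first run in duplicate at 10 uM, with actives followed in concentration series; loss of signal versus acetonitrile baseline.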

In assay [10] the target is Cytochrome P450 3A4 (Homo sapiens) (UniProt P08684). Briefly: NVS_ADME_hCYP3A4: NovaScreen (NVS) CYP450-related Enzyme Activity (ADME) Assay for human CYP3A4 (AID 2283110; active = hit-call score of the fitted dose curve at least 0.9, where 1 is the maximum). The method, boiled down: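 Cell-free recombinant enzyme expressed in insect cells; fluorescent substrate turnover read after 0.33 h, acetonitrile as negative control. Primary screen in duplicate at 10 uM, actives then tested in concentration series.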

For assay [11], the target named is human CYP19A1, CYP19A1 (gene 1588) (UniProt P11511). Briefly: NVS_ADME_hCYP19A1: NovaScreen (NVS) CYP450-related Enzyme Activity (ADME) Assay for human CYP19A1 (AID 2283098; active = hit-call score of the fitted dose curve at least 0.9, where 1 is the maximum;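 also: potency for inhibitors seen as loss of fluorescent enzyme signal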). The method, boiled down: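 Recombinant enzyme in a cell-free format, read 0.5 h after dosing by fluorescence from a fluorogenic substrate. Loss of signal was fitted against acetonitrile as baseline. Primary screen in duplicate at 10 uM, actives then tested in concentration series.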

The target in assay [12] is human CYP1A1, CYP1A1 (gene 1543) (UniProt P04798). Briefly: NVS_ADME_hCYP1A1: NovaScreen (NVS) CYP450-related Enzyme Activity (ADME) Assay for human CYP1A1 (AID 2283100; active = hit-call score of the fitted dose curve at least 0.9, where 1 is the maximum). In a few lines: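 Compounds first went through duplicate single-concentration testing at 10 uM against purified CYP1A1. Those passing a threshold such as 30% inhibition entered singleton dose-response, highest concentration 20 uM. Signal was fluorescence measured after 1 hour.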

The target in assay [13] is Cytochrome P450 2C18 (Homo sapiens) (UniProt P33260). Briefly: NVS_ADME_hCYP2C18: NovaScreen (NVS) CYP450-related Enzyme Activity (ADME) Assay for human CYP2C18 (AID 2283103). The method, boiled down: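 Cell-free recombinant human CYP2C18 with fluorogenic substrate; fluorescence intensity read 0.5 h after dosing. Single-point screen at 10 uM in duplicate, then concentration-response up to 20 uM; loss of signal fitted against acetonitrile baseline.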

Assay [14] addresses human CYP2J2, CYP2J2 (gene 1573) (UniProt P51589). Briefly: NVS_ADME_hCYP2J2: NovaScreen (NVS) CYP450-related Enzyme Activity (ADME) Assay for human CYP2J2 (AID 2283106; active = hit-call score of the fitted dose curve at least 0.9, where 1 is the maximum). The method, boiled down:
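Cell-free assay of recombinant CYP2J2 with a fluorogenic substrate, read 1 h after dosing; loss of signal versus acetonitrile. Primary screen at 10 uM in duplicate, then concentration-response up to 20 uM for chemicals passing threshold (e.g., 30% inhibition).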

Assay [15] deals with human CYP2D6, CYP2D6 (gene 1565) (UniProt P10635). Briefly: NVS_ADME_hCYP2D6: NovaScreen (NVS) CYP450-related Enzyme Activity (ADME) Assay for human CYP2D6 (AID 2283107; active = hit-call score of the fitted dose curve at least 0.9, where 1 is the maximum). The method, boiled down: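 Compounds were first tested in duplicate at 10 uM against recombinant enzyme produced in insect cells, with substrate turnover measured by fluorescence after 1 hour. Decreased signal, referenced to acetonitrile vehicle, was taken as reduced enzyme activity. Active chemicals went on to concentration-response testing.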

For assay [16], the target named is Cytochrome P450 2C19 (Homo sapiens) (UniProt P33261). Briefly: NVS_ADME_hCYP2C19: NovaScreen (NVS) CYP450-related Enzyme Activity (ADME) Assay for human CYP2C19 (AID 2283113; active = hit-call score of the fitted dose curve at least 0.9, where 1 is the maximum;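 as to AC50: potency for inhibition seen as loss of fluorescent signal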). The method, boiled down: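 Chemicals first screened in duplicate at 10 uM against recombinant human enzyme produced in insect cells; confirmed actives then run as concentration series. Fluorogenic substrate turnover read by fluorescence after 1 h, normalised to acetonitrile.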

In assay [17] the target is human CYP1A2, CYP1A2 (gene 1544) (UniProt P05177). Briefly: NVS_ADME_hCYP1A2: NovaScreen (NVS) CYP450-related Enzyme Activity (ADME) Assay for human CYP1A2 (AID 2283102; active = hit-call score of the fitted dose curve at least 0.9, where 1 is the maximum;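 also: potency for inhibition since loss of fluorescence marks reduced CYP1A2 activity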). In a few lines:
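Compounds were tested at 10 uM in duplicate against recombinant CYP1A2 produced in insect cells. Enzyme activity was measured by fluorescence 0.5 h after dosing, with loss of signal versus acetonitrile control. Active compounds were re-tested in concentration series.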

In assay [18] the target is human CYP2C8, CYP2C8 (gene 1558) (UniProt P10632). Briefly: NVS_ADME_hCYP2C8: NovaScreen (NVS) CYP450-related Enzyme Activity (ADME) Assay for human CYP2C8 (AID 2283104). The method, boiled down: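 Recombinant human CYP2C8 with fluorogenic substrate, 0.5 h, fluorescence intensity; signal loss fitted versus acetonitrile. Screened in duplicate at 10 uM, then actives run in concentration-response up to 20 uM.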

Assay [19] is described as follows: BSK_SAg_SRB: Viability Assessment in the BioMAP Diversity Plus: SAg Assay (AID 2283096).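 Also: cells read one day after compound addition; hits may be either gain or loss of signal compared with DMSO.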 The note with it: primary human HUVEC with PBMC. The method, boiled down: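 Human umbilical vein endothelial cells co-cultured with PBMC, read 24 h after compound dosing. Total protein measured by sulforhodamine B staining (0.1% SRB after 10% TCA fixation, absorbance 560 nm); bidirectional fit versus DMSO baseline.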

Molecules are shown by their SMILES. Values joined by “and” are separate entries in the source; they are usually repeats but may differ in a detail not shown here. Equal values may be shown once. Inconclusive results are not listed. The source holds several records for some structures; these can differ, active in one and inactive in another. Active and inactive are the calls of the source. The calls were made as follows, unless noted: active = hit-call score of the fitted dose curve at least 0.9, where 1 is the maximum; inactive = score below 0.9.

The record followed here is PubChem BioAssay (EPA / NIEHS).

Usually AC50 stands for the concentration giving half of the maximal activity seen.

E-selectin (Homo sapiens), sequence (P16581 whole entry, looked up): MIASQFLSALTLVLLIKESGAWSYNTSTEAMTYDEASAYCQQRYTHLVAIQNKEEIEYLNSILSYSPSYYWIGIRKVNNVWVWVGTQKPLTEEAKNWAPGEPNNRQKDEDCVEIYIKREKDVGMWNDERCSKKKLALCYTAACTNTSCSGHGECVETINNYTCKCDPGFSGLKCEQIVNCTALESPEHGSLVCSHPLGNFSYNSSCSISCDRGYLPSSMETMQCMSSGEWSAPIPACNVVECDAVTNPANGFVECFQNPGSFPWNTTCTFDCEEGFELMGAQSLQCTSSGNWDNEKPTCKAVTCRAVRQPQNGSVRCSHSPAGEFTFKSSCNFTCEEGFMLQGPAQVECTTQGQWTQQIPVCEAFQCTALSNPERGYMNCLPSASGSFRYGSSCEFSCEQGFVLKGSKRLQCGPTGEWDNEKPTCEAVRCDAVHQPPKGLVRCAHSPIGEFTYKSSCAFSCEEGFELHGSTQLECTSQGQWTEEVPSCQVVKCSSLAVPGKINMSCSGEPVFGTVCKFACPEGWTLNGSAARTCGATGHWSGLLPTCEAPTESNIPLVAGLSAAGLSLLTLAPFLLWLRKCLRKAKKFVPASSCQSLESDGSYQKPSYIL
human CYP2B6, CYP2B6 (gene 1555), sequence (P20813 whole entry, looked up): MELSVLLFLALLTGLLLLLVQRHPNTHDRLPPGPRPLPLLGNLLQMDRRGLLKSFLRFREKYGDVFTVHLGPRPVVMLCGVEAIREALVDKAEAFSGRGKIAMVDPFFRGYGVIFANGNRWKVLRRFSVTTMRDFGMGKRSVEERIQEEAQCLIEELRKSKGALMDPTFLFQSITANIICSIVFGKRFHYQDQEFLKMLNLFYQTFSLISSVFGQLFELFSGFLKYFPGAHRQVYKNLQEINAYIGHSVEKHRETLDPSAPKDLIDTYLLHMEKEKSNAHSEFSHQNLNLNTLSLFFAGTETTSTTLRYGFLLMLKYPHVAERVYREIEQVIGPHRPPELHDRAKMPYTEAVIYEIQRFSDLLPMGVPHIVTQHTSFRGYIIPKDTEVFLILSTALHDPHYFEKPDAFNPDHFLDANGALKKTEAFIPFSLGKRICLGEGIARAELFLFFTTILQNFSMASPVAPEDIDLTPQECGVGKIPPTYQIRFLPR
human CYP2C9, CYP2C9 (gene 1559), sequence (P11712 whole entry, looked up): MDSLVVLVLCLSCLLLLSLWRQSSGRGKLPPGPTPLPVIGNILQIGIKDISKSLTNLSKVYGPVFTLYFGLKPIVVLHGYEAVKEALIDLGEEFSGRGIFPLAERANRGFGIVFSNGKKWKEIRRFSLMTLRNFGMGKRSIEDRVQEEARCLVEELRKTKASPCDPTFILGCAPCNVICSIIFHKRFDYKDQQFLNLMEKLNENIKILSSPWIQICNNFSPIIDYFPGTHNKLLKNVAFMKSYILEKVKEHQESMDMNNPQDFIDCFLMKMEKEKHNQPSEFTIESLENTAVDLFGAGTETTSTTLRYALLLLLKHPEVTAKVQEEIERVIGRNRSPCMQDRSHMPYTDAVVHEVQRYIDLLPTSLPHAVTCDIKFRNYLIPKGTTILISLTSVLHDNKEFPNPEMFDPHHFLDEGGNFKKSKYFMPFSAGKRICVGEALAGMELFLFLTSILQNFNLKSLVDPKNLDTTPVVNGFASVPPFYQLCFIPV
human CYP2A6, CYP2A6 (gene 1548), sequence (P11509 whole entry, looked up): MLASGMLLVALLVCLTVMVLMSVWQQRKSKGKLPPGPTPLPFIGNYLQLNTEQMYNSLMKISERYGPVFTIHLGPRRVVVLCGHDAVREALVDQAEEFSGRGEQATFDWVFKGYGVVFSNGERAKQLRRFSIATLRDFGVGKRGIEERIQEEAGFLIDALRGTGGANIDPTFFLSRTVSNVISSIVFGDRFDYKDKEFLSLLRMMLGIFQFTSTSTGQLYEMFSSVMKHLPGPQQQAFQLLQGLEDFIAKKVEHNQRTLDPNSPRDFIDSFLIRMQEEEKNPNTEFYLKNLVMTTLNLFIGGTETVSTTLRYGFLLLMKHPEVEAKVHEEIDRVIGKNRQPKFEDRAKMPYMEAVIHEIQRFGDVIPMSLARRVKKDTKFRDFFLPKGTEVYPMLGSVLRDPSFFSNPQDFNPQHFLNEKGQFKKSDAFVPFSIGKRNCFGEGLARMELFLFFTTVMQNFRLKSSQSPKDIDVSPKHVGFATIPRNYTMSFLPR
Cytochrome P450 2C18 (Homo sapiens), sequence (P33260 whole entry, looked up): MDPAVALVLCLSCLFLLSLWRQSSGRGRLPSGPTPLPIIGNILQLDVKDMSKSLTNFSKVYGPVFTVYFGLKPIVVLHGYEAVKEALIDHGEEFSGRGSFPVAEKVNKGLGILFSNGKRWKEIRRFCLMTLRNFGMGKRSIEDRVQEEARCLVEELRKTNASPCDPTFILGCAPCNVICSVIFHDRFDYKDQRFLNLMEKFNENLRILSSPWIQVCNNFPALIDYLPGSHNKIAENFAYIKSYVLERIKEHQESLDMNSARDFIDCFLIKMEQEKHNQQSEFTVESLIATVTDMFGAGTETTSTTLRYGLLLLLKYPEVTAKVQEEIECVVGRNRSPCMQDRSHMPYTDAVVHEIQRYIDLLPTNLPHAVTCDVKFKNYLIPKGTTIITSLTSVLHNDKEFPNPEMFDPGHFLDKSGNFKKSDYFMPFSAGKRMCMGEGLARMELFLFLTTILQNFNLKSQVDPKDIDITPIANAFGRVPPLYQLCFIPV
human CYP1A2, CYP1A2 (gene 1544), sequence (P05177 whole entry, looked up): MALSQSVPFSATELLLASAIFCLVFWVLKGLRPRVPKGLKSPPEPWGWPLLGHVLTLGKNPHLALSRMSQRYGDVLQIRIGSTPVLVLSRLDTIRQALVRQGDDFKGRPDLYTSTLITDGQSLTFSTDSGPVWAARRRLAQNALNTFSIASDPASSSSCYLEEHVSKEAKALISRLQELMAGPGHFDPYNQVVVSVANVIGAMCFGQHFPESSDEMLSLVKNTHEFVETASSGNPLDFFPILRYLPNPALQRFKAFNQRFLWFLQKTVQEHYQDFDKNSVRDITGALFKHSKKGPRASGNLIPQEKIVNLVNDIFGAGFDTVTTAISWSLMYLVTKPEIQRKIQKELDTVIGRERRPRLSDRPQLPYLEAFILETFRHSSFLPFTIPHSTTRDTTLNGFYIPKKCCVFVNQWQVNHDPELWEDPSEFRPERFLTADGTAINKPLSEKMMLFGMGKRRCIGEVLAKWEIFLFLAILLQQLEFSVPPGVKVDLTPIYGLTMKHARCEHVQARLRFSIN
human CYP19A1, CYP19A1 (gene 1588), sequence (P11511 whole entry, looked up): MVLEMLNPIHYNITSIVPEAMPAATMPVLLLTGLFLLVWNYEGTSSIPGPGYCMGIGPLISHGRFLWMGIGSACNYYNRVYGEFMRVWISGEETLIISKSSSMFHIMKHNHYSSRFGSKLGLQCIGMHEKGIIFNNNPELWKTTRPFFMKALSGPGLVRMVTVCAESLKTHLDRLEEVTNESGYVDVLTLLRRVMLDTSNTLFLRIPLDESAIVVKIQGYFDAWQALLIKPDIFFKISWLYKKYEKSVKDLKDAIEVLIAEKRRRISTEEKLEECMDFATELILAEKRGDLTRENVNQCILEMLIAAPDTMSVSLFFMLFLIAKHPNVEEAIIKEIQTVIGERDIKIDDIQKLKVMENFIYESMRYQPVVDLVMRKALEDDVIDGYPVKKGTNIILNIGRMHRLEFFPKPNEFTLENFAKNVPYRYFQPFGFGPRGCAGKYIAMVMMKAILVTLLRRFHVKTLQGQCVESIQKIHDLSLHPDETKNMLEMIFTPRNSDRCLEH
human CYP1A1, CYP1A1 (gene 1543), sequence (P04798 whole entry, looked up): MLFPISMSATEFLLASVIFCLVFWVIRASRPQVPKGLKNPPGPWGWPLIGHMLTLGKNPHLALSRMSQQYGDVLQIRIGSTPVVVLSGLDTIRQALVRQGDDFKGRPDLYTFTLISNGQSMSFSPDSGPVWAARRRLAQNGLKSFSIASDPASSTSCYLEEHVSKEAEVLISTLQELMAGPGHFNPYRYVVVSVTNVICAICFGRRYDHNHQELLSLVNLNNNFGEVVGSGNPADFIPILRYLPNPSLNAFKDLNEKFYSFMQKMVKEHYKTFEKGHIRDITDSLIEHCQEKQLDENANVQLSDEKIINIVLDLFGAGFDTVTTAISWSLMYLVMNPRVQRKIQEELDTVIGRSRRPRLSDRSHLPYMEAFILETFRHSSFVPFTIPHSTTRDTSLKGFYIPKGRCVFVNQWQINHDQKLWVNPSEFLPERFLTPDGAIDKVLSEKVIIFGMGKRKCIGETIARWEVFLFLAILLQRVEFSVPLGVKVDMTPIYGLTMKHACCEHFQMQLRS
human CYP2J2, CYP2J2 (gene 1573), sequence (P51589 whole entry, looked up): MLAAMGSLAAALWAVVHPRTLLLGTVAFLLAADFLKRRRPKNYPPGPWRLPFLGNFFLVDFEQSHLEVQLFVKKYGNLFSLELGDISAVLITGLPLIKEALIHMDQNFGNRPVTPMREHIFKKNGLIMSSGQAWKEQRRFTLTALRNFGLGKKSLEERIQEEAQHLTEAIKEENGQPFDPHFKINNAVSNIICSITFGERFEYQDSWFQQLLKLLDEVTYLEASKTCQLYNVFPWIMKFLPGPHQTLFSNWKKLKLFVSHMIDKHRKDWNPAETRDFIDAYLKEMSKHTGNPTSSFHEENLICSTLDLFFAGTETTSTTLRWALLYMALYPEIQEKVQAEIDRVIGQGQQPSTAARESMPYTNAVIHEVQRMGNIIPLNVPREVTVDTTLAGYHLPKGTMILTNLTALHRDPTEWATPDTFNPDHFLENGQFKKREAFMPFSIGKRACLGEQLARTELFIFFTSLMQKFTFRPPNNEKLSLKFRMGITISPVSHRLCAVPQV

With `C=CCC1=C(C)C(OC(=O)C2C(C=C(C)C)C2(C)C)CC1=O` (configuration not stated), the AC50 is 34.9 µM (active) [middle of 4 runs] in [1]; 32.6 µM (active) [middle of 4 runs] in assay [2]; 39.6 µM (active) [middle of 4 runs] in assay [3]; 34 µM (active) [middle of 4 runs] in assay [4]; 28.9 µM (active) [middle of 4 runs] in assay [5]; 30.9 µM (active) [middle of 4 runs] in assay [6]. For the same compound, the AC50 in [9] was 7.07 µM (active) and 14.6 µM (active) and 6.76 µM (active). Moreover, the result in assay [7], in assay [8], in [9] and in assay [10] was inactive.
Take `CCCC1COC(Cn2cncn2)(c2ccc(Cl)cc2Cl)O1` (configuration not stated): the outcome in assay [1], in [2], in [3], in assay [4], in assay [5] and in assay [7] was inactive. For the same compound, in assay [14], the result was inactive. In addition, the AC50 is 20.7 µM (active) in assay [6]; 2.04 µM (active) in assay [11]; 7.82 µM (active) in assay [12]; 2.78 µM (active) in assay [8]; 2.15 µM (active) in [13]; 13.9 µM (active) in [15]. Further, the AC50 in assay [9] is 1.65 µM (active) and 4.57 µM (active); in [16] it was 0.721 µM (active).
Regarding `CC1=C(C(=O)Nc2ccccc2)SCCO1`, the result in assay [1], in [2], in assay [3], in assay [4], in [5] and in assay [6] was inactive. Moreover, the AC50 in assay [17] was 6.47 µM (active).
As to `CCNc1nc(Cl)nc(NCC)n1`, the outcome in assay [1], in [2], in assay [3], in assay [4], in [5] and in assay [6] was inactive. Also, the result in assay [12] was inactive. In addition, the AC50 in [14] was 0.2 µM (active).
Consider `Cc1ccc(-c2c(Cl)nc(C#N)n2S(=O)(=O)N(C)C)cc1`, for which the AC50 in assay [1] was 24.7 µM (active); in assay [2], 13.5 µM (active); in [3], 28.8 µM (active); in assay [5] it was 13.4 µM (active); in assay [6], 30 µM (active); in [17] it was 5.8 µM (active). Also, the AC50 in assay [13] is 10 µM (active); in assay [18], 3.9 µM (active); in [9], 4.54 µM (active); in assay [16] it was 7.38 µM (active). Also, the outcome in assay [4] was inactive.
In the case of `CCCCC(CC)COC(=O)c1ccccc1C(=O)OCC(CC)CCCC` (configuration not stated), the result in assay [1], in [2], in [3], in [4], in assay [5] and in assay [13] was inactive. For the same compound, the call in [9] and in assay [16] was inactive. Moreover, the AC50 was 5 µM (active) in assay [19] and 3.05 µM (active) in assay [11].
